In PubChem BioAssay AID1645857 (Buhrlage Lab, Dana-Farber Cancer Institute and Novartis …, 2021):
Hit rate of the full screen: of about 47,000 compounds, about 1,400 (3%) were called active. Many of the other results were omitted from the sample, so actives are more common in it than they were. Values without a mark were called inactive. Rule as the data show it: active = inhibition above about 30%; inactive = the rest.

Molecular target: Ubiquitin carboxyl-terminal hydrolase 28 (Homo sapiens) (UniProt Q96RU2)
Sequence (Q96RU2 whole entry, looked up): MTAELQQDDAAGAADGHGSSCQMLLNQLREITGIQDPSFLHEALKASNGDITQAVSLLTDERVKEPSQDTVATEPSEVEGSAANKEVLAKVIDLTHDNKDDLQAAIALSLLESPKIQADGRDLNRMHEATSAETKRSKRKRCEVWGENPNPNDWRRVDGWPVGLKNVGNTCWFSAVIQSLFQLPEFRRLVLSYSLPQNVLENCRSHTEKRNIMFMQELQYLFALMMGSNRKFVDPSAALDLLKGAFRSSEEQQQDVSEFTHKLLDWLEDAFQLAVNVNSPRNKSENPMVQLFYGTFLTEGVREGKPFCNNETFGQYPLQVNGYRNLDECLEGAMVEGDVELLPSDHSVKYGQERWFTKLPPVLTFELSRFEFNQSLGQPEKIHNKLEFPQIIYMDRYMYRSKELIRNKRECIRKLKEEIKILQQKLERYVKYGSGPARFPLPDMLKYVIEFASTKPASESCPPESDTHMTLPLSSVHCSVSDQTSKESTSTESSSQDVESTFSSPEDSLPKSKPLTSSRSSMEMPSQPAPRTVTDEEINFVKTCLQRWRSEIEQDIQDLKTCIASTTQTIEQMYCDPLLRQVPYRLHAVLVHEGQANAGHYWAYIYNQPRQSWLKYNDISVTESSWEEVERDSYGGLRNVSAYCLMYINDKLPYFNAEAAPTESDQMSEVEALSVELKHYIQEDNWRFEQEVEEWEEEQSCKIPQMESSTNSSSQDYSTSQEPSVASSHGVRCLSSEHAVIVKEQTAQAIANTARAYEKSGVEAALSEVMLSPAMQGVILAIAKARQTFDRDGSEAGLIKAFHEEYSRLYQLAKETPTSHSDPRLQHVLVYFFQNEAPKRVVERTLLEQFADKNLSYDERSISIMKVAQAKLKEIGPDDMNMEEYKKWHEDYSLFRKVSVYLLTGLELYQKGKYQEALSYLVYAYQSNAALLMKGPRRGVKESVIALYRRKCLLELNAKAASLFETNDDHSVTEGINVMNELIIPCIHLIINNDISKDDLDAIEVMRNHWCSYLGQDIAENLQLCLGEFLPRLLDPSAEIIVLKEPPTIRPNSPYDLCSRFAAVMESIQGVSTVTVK
Assay: blocks human USP28 ubiquitin-rhodamine cleavage (AID 1645857)
Conditions: purified USP28, Ub-rhodamine cleavage fluorescence, 30 min; at 25 µM; hits give high values

SMILES | inhibition
Cc1ccc(C(=O)Nc2nccnc2C(=O)NCc2ccc3c(c2)OCO3)cc1 | -7.28%
CC(=O)c1ccc(Cc2ncc(C(F)(F)F)cc2Cl)s1 | 61% (active)
Cc1ccc(NC(=O)Cc2nc(-c3ccccc3)n[nH]2)cc1 | -4.45%
CCN1C[C@H]2C3(CCN(S(=O)(=O)c4ccccc4)CC3)CC[C@@]2(C(=O)NC)C1 | 0.022%
CC(C)C(=O)N1c2ncnn2C(c2ccc(Cl)cc2)CC1c1ccccc1 (configuration not stated) | -5.15%
CC(=O)c1ccc(N2CCN(CC(=O)c3c(N)n(Cc4ccccc4)c(=O)n(C)c3=O)CC2)cc1 | -11.8%
COc1ccccc1CCNC(=O)CCc1c(C)c2ccc(O)c(C)c2oc1=O | 2.41%
COc1cc(-c2nnc(SCC(=O)Nc3ccc(Br)cc3)n2CCc2ccccc2)cc(OC)c1OC | -5.36%
CCc1nc(SCC(=O)Nc2cccc3ccccc23)c2oc3ccccc3c2n1 | 2.85%
Fc1ccc(-n2cc(-c3ccccc3)c3c(NCc4ccco4)ncnc32)cc1 | -4.6%
COc1cccc(-c2cc(C(=O)N3CCN(c4ccc(N5CCOCC5)nn4)CC3)[nH]n2)c1 | 69.8% (active)
CCN1C(=O)CCc2cc(NC(=O)Cc3ccc(OC)c(Cl)c3)ccc21 | 2.71%
COCCN1C[C@@]23CN(C(=O)NCc4ccccc4)C[C@@H](C[C@@H]2S1(=O)=O)O3 | 5.8%
CCc1cccc(NC(=O)C2CCN(c3ccncc3)CC2)c1 | 22%
COc1ccc(CNC(=O)c2ccccc2-c2ncc(-c3ccccc3)o2)cc1 | 21.9%
CCOc1cccc(C(=O)N2CCC(c3nc4ccccc4o3)CC2)c1 | -7.65%
CC(Nc1nc2ccccc2nc1NS(=O)(=O)c1cc(Cl)ccc1Cl)c1ccccc1 (configuration not stated) | -235%
Cc1ccc(NC(=O)Cc2sc(Nc3ccc(C)cc3)nc2O)cc1 | 75.6% (active)
Cc1ccc(NS(=O)(=O)c2cc3n(c2)CCN(C)C3=O)cc1 | -5.99%
O=C(CN1CCC2(CC=CCN(CCc3ccccc3)C2=O)CC1)Nc1ccc(F)cc1 | -25.4%
Cc1ccccc1NC(=O)c1ccc(-c2nc3cccnc3n(C3CCCC3)c2=O)cc1 | -11.7%
Cn1c(N2CCN(C(=O)c3cccc(Cl)c3)CC2)cc(=O)n(C)c1=O | -5.96%
C=C1CCC2[C@](C)(CCC[C@]2(C)C(=O)OC)[C@H]1CCc1ccoc1/C=C/C(=O)O (some centres not stated) | 48% (active)
CCc1ccc(NC(=O)N2C[C@H]3C[C@H]4[C@](C2)(CN(Cc2cccnc2)S4(=O)=O)O3)cc1 | 1.25%
Cc1c(-c2noc(-c3cccc(N(C)C)c3)n2)nnn1Cc1cccc(F)c1 | -4.14%
CC(C)NC(=O)CN1C(=O)CC(C)Sc2ccc(S(=O)(=O)N3CCCCC3)cc21 (configuration not stated) | 13.7%
Cc1cc(-c2ncc(C)[nH]2)nc(C2CCCCN2C(=O)c2ccccc2)n1 (configuration not stated) | 5.54%
